Measured values taken from PubChem BioAssay (Tox21).
Inconclusive results are not listed. Active and inactive are the calls of the source. Unless noted, the call rests on the fitted dose curve; in most records, active means well fitted curve in the direction sought with a large enough effect in the repeat runs; inconclusive means weak or mixed curves; inactive means no such curve, though single readings can be large; an effect the other way counts as inactive or inconclusive.

Assays:
[1] = qHTS assay to identify small molecule agonists of the vitamin D receptor (VDR) signaling pathway - cell viability counter screen (AID 743224); further: series mostly up to about 63 µM; nearly all actives have a fitted effect of over 50% in size
Procedure, shortened: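 Cells: VDR-bla, 2,000/well, settled 4 h. Treatment: compounds in DMSO, 16 h, 37C/5% CO2. Readout: CellTiter-Glo luminescence after 30 min RT.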

[2] = qHTS assay to identify small molecule antagonists of the vitamin D receptor (VDR) signaling pathway - cell viability counter screen (AID 743225); further: nearly all actives have a fitted effect of over 50% in size
Procedure, shortened: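 Read-out: CellTiter-Glo luminescence measured 30 min after reagent addition at room temperature. Cells were VDR-bla HEK 293T exposed 16 h at 37C, 5% CO2, to compound with 3 nM final calcitriol agonist.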

[3] = qHTS assay to identify small molecule agonists of the NFkB signaling pathway - cell viability counter screen (AID 1159515; calls by dose curve; further: series mostly up to about 61 µM; nearly all actives have a fitted effect of over 55% in size)
Procedure, shortened: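 Cells are seeded (2,000 NFkB-bla ME-180 per well), rested overnight, and dosed with DMSO-dissolved compounds for 5 hr at 37 C. Viability is then read by CellTiter-Glo luminescence after 30 min at room temperature.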

[4] = qHTS assay to identify small molecule agonists of the endoplasmic reticulum stress response signaling pathway (AID 1159516; active means well fitted activation curve with a large enough effect in the signal ratio in the repeat runs, not every such curve was filed as active; the % refers to the signal ratio)
Procedure, shortened: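 Cells are seeded at 1,500 per well and incubated overnight. Compounds in DMSO are added for 5 hr at 37 C, then beta-lactamase FRET substrate for 2 hr at room temperature, and fluorescence at 460 and 530 nm is measured.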

[5] = qHTS assay to identify small molecule antagonists of the retinoid-related orphan receptor gamma (ROR-gamma) signaling pathway - cell viability counter screen (AID 1159520); further: nearly all actives have a fitted effect of over 50% in size
Procedure, shortened: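 Tet-on ROR gamma CHO cells were given compounds for 2 hr, then doxycycline hyclate at 1 uM final, and incubated 16 hr at 37 C. Viability was measured as ATP content by CellTiter-Glo luminescence.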

[6] = target: Nuclear receptor ROR-gamma (Homo sapiens) (UniProt P51449); test: qHTS assay to identify small molecule antagonists of the retinoid-related orphan receptor gamma (ROR-gamma) signaling pathway (AID 1159521;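 further: CHO cells with doxycycline inducible ROR-gamma driving an RORE luciferase reporter; top concentration of the series differs between compounds; nearly all actives have a fitted effect of over 50% in size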)
Procedure, shortened: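 CHO Tet-on RORγ, RORE-luc reporter. Cpd 2 h pre-incubation, then dox hyclate 1 uM final, 16 h, 37 C/5% CO2. ONE-Glo luminescence; decrease = antagonist.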

[7] = qHTS assay to identify small molecule agonists of the AP-1 signaling pathway - cell viability counter screen (AID 1159525; calls by dose curve; further: nearly all actives have a fitted effect of over 55% in size)
Procedure, shortened: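 Same-well cytotoxicity counter screen of the Tox21 10K library in ME-180 cells. The readout is ATP-dependent luminescence after 5 h compound treatment. Data are normalised to DMSO and tetra n-octyl ammonium bromide controls.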

[8] = qHTS assay to identify small molecule agonists of the AP-1 signaling pathway (AID 1159526; calls by dose curve)
[9] = target: Retinoic acid receptor RXR-alpha (Homo sapiens) (UniProt P19793); test: qHTS assay to identify small molecule agonists of the RXR signaling pathway (AID 1159527; calls by dose curve; further: nearly all actives have a fitted effect of over 35% in size)
Procedure, shortened: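 Read-out: beta-lactamase FRET ratio (405 nm excitation, 460 and 530 nm emission) after 2 hr substrate loading at room temperature. Cells were RXR-alpha-UAS-bla HEK 293T treated with compounds for 16 hr in 2% charcoal-stripped FBS medium.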

Measured: Potency

Chain of Retinoic acid receptor RXR-alpha (Homo sapiens) (P19793 whole entry, looked up): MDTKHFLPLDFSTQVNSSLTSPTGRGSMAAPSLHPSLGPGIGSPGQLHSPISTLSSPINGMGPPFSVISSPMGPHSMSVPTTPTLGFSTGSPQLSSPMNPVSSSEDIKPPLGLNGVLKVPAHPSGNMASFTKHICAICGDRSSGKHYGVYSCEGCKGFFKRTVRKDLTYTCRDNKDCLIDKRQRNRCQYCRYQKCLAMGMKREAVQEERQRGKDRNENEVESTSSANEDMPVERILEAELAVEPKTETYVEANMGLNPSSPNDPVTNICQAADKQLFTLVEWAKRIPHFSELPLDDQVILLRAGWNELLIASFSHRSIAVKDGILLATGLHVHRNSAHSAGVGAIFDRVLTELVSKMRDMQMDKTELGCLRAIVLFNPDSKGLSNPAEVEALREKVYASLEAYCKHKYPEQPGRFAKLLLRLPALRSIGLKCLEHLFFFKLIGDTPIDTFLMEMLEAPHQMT

BrCCOc1ccccc1
inactive: all assays above

CCCCCCCC(=O)N(C)C
inactive: all assays above

CCCCNCC
inactive: all assays above

Cc1ccc(NC(N)=O)cc1
inactive: all assays above

C=CCCCCCCCCOC(C)=O
not listed: [1] | [9]
inactive: all other assays above

O=c1c(O)c(O)c1=O
inactive: all assays above

Clc1ccc2c(c1)Nc1ccccc1S2
inactive: all assays above

CCCCCCCOC(C)=O
inactive: all assays above

COc1ccc2cc(CCC(C)=O)ccc2c1
not listed: [1]
inactive: all other assays above

Nc1nc(Cl)cc(Cl)n1
not listed: [9]
inactive: all other assays above

OCCC(F)(F)C(F)(F)C(F)(F)C(F)(F)C(F)(F)C(F)(F)F
not listed: [1] | [9]
inactive: all other assays above

O=c1[nH]c(=O)c2cn[nH]c2[nH]1
inactive: all assays above

CC/C=C/CCCCCCCCCCOC(C)=O
not listed: [9]
inactive: all other assays above

C/C(Cl)=C/CCl
not listed: [9]
inactive: all other assays above

Cc1ccc(S(=O)(=O)NC(=O)NN2CC3CCCC3C2)cc1 (stereo not given)
not listed: [9]
inactive: all other assays above

CC(C)(O)c1ccc(C(C)(C)O)cc1
inactive: all assays above

CCN1CCN(C(=O)N[C@@H](C(=O)N[C@@H]2C(=O)N3[C@@H]2SC(C)(C)[C@H]3C(=O)O)c2ccccc2)C(=O)C1=O
not listed: [1]
inactive: all other assays above

CCC(C)SSC(C)CC (stereo not given)
not listed: [2]
inactive: all other assays above

NNC(=O)CCCCC(=O)NN
inactive: all assays above

Cc1cc(C)c(N)c(Cl)c1
inactive: all assays above

CCCCOCCCC
not listed: [9]
inactive: all other assays above

COC(=O)c1cc(Cl)c(NC(C)=O)cc1OC
not listed: [1]
inactive: all other assays above

CC(C)(C)NCC(O)COc1cccc2c1CCC(=O)N2 (stereo not given)
not listed: [9]
inactive: all other assays above

CCCC(=O)CC
not listed: [2]
inactive: all other assays above

C/C=C/C(=O)CCCC
not listed: [1]
inactive: all other assays above

CCCCCCCCCCCCCC(=O)OCC
inactive: all assays above

CN(C)c1ccncc1
inactive: all assays above

CCCCCCCCCCCBr
not listed: [9]
inactive: all other assays above
